Screen size: about 340,000 compounds; about 3,300 (0.97%) were called active. Shown is part of a subset that was picked to be rich in actives. Values without a mark were called inactive.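 How the source made its calls: active means mean activation above about 17%, with every replicate also reaching it (limit read from the data, passing the limit was not always enough); inconclusive means only one of the two conditions met; inactive means the rest.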

Protein FosB (Mus musculus), sequence (P13346 whole entry, looked up): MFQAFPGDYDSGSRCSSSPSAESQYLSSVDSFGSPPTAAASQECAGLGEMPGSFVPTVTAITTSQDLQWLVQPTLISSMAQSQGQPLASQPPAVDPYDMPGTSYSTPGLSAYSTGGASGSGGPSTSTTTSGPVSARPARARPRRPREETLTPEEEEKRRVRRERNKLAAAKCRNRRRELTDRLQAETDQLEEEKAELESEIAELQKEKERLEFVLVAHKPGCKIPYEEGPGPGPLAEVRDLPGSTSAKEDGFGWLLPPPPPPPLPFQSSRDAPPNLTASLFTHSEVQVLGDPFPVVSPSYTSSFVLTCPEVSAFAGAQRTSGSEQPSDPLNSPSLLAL

The experiment has as its target Protein FosB (Mus musculus) (UniProt P13346). Kind of experiment: enhancers of mouse delta FosB DNA binding – biochemical, fluorescence polarization, TAMRA-CDK5 oligo, single point, primary screen (AID 493131).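 Further: fluorescence polarization rise as delta FosB binds a TAMRA Cdk5 AP-1 oligo.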 The following applies: purified delta FosB, at 25 µM, hits give high values, percent of positive-control signal above neutral wells.
As for `CC(=O)Nc1ccc(S(=O)(=O)N(C)c2nc3ccccc3nc2Cl)cc1`, the activation was -7.23%.

For the compound `COc1ccc(OC)c(-n2c(=S)[nH]c3cc(C(=O)N4CCCCC4)ccc3c2=O)c1`, the activation was 0.446%.

On to `S=c1c2[nH]cnc2ncn1CCSc1ncnc2nc[nH]c12`, for which the activation was 3.83%.

As for `COc1ccc(C(=O)NN2C(=O)C3C(c4ccccc4)C=CC(c4ccccc4)C3C2=O)cc1` (centres undefined), the activation was -10.4%.

As to `COc1ccc(CCNC(=O)CSc2nc3[nH]ncc3c(=O)n2-c2cccc(C(F)(F)F)c2)cc1OC`, the activation is 0.114%.

Turning to `COc1ccc(CCNC(=O)C2CCCN2C(=O)Nc2ccccc2)cc1OC` (centres undefined), the activation was 1.24%.

`COc1ccc(NC(=O)CN(C)C(=O)c2ccc(NC3CC3)c([N+](=O)[O-])c2)cc1`: the activation was 4.11%.

As for `Cc1ccc(NC(=O)CCC(=O)N2CCC(c3ccccc3)=N2)cc1S(=O)(=O)N1CCCCC1`, the activation is 10.2%.

As for `COc1cc(OC)cc(C(=O)NC(C(=O)N2CCC2)C(C)C)c1` (centres undefined), the activation was 0.275%.

For `Cc1n[nH]c(=O)c2c1nnn2Cc1ccc(F)cc1`, the activation was 0.186%.

Turning to `COc1cccc(OCc2cc(/C=N/NC(=O)c3nc(Cl)c(Cl)c(N)c3Cl)ccc2OC)c1`, the activation was 59.2% (active).

Consider `CCOc1ccc2nc(NC(=O)c3cc([N+](=O)[O-])ccc3N3CCOCC3)sc2c1`, for which the activation was 26.6% (active).

Turning to `N#Cc1c(NC(=O)CSc2nc3ccccc3c(=O)n2Cc2ccco2)sc2c1CCCC2`, the activation was 6.6%.

In the case of `CCOC(=O)C1=C(COC(=O)[C@H](C)NS(=O)(=O)c2ccccc2F)NC(=O)NC1C` (some centres undefined), the activation is -4.67%.

In the case of `Cc1ccc(S(=O)(=O)N2CCN(C(=O)COC(=O)/C=C/c3cccc(Cl)c3)CC2)c(C)c1`, the activation was -10.6%.

For the compound `COc1ccc(-n2cnc3cc(NCc4ccco4)ccc32)cc1`, the activation was -0.508%.

Consider `COc1ccc(-c2cc(=O)oc3cc(OC(C)C(=O)Nc4ccc(CN5CCOCC5)cc4)ccc23)cc1` (centres undefined), for which the activation was 28.5% (active).

`COc1ccc2sc(N(CCCN(C)C)C(=O)c3ccc(S(=O)(=O)N(C)C4CCCCC4)cc3)nc2c1`: the activation is 15.3%.

Consider `Cc1cc(NC(=O)CSc2nnc(-c3ccco3)n2N)no1`, for which the activation is 2.33%.

On to `CN(C)CCN(C(=O)C1=COCCO1)c1nc2ccc(Cl)cc2s1`, for which the activation was -10.2%.

For `COc1ccc(C(=O)n2nc(-c3ccc(Cl)cc3)nc2N)cc1OC`, the activation is 30.9% (active).

Turning to `CC(C)C(OC(=O)c1cccs1)C(=O)NC1CCCCC1` (centres undefined), the activation was 0.731%.

Take `NN=C(NN=Cc1ccccc1)c1ccccc1`: the activation was -14.8%.

In the case of `O=C(CN1C(=O)c2cccc3cccc1c23)Nc1ccccc1`, the activation was 28.7% (active).

Turning to `O=C(Nc1ccc(Br)cc1)c1cc(S(=O)(=O)Nc2ccccn2)ccc1Cl`, the activation was 40.2% (active).

For `CCc1cccc(NC(=O)COC(=O)c2cc(=O)c3ccccc3o2)c1`, the activation is -5.91%.

Turning to `COc1ccc(-c2cc(=O)oc3cc(OC(C)C(=O)NCC4CCC(C(=O)O)CC4)ccc23)cc1` (centres undefined), the activation is 2.8%.

Take `CN(C(=O)COC(=O)c1ccc(Br)o1)c1c(N)n(Cc2ccccc2)c(=O)[nH]c1=O`: the activation is 5.25%.

As to `Nc1nonc1-n1nnc(C(=O)N/N=C/c2ccc(Cl)cc2)c1-c1ccc2c(c1)OCO2`, the activation was 32.2% (active).

Take `O=C(Cc1ccccc1)Nc1cccc(C(=O)N/N=C/c2ccco2)c1`: the activation is -7.68%.

`CC(C)=C1C2CCC1C1C(=O)N(NC(=O)c3ccco3)C(=O)C21` (centres undefined): the activation was 5.44%.

With `C[N+](C)(CCCCCC[N+](C)(C)CCCN1C(=O)c2cccc3cccc(c23)C1=O)CCCN1C(=O)c2cccc3cccc(c23)C1=O`, the activation was 85% (active).

For `CC(C)C[C@H]1CN([C@@H](CC(C)C)CN2CCC[C@@H]2CN2C(=O)C(=O)NC[C@@H]2Cc2ccccc2)C(=O)C(=O)N1CCc1ccccc1`, the activation was -16%.

As for `Cc1cc(C)n2nc(CNS(=O)(=O)c3c(F)c(F)c(F)c(F)c3F)nc2n1`, the activation was -1.9%.

Regarding `O=C1c2cccc3cccc(c23)C(=O)N1CCCCCc1n[nH]c(=S)o1`, the activation is -2.23%.

`CC(C)Sc1nc(N)nc2c1ncn2C1OC(CO)C(O)C1O` (centres undefined): the activation was -4.1%.

Consider `C=CCn1c(=NC(=O)c2ccc(S(=O)(=O)N3CCCC3)cc2)sc2cc(NC(C)=O)ccc21`, for which the activation is 50.4% (active).

In the case of `C=CCNC(=O)/C=C/c1ccc(C(C)C)cc1`, the activation is -5.28%.

Consider `CCOc1ccc(Cn2nnc(C(=O)Nc3ccc(OC)cc3OC)c2N)cc1`, for which the activation was 7.56%.

As to `COc1cc(-c2nnc(Cn3cc(C(F)(F)F)ccc3=O)o2)cc(OC)c1OC`, the activation is -9.47%.

`Cc1ccc(OCc2cc(C(=O)N(C)CCn3ccnc3C)no2)cc1C`: the activation is -7.77%.

Consider `C/C(=C\C(=O)c1cccnc1)Nc1ccc(C)c(C)c1`, for which the activation is -1.12%.

With `COc1ccc(Br)cc1C(=O)Nc1cccc(C)c1C`, the activation is 6.11%.

Consider `CCN(CC)CCNC(=O)c1sc2ncn(CC(=O)Nc3ccc(C)c(Cl)c3)c(=O)c2c1C`, for which the activation is -141%.

Turning to `COc1ccccc1NC(=O)C1=C(C)Nc2nnnn2C1c1cccc(Br)c1` (centres undefined), the activation is 27.9% (active).

For `CCOc1ccc2c(=O)c(-c3ccc4c(c3)OCCCO4)c(C)oc2c1`, the activation was 5.27%.

With `COc1ccc2sc(-c3ccc(N(C)C)cc3)c(-c3ccc4cc[nH]c4c3)c2c1`, the activation is -4.04%.

For the compound `CC1COc2ccccc2N1C(=O)c1cccnc1Cl` (centres undefined), the activation is -2.06%.

Consider `C=CCC(NCc1ccco1)c1ccc(OC)cc1` (centres undefined), for which the activation is -0.535%.

As for `COc1ccc(CNC(=O)c2nnn(CC(=O)Nc3cc(C)cc(C)c3)c2N)cc1`, the activation is 48.3% (active).

As for `O=[N+]([O-])c1ccc(N2CCN(c3ccc(O)cc3)CC2)c(Cl)c1`, the activation was -9.93%.

For the compound `CCN(C(=O)COC(=O)c1ccc(COc2ccc3c(C)cc(=O)oc3c2)cc1)C1CCS(=O)(=O)C1` (centres undefined), the activation was 2.03%.

Turning to `Cc1ccccc1Nc1c([N+](=O)[O-])ccc2nonc12`, the activation was -0.872%.

As for `COc1cccc(N2CC(NS(=O)(=O)c3cccs3)CC2=O)c1` (centres undefined), the activation is 0.171%.

With `Cc1[nH]c2c(C(=O)N3CCCC(CCC(=O)NCc4ccccc4F)C3)cccc2c1C` (centres undefined), the activation was -10%.

As to `CC(=O)c1cccc(NC(=O)[C@@H](NC(N)=O)C(C)C)c1`, the activation was 2.28%.

With `N#Cc1ccccc1S(=O)(=O)N1CCN(C(=O)c2cc(-c3ccccc3)nn2-c2ccccc2)CC1`, the activation is 1.25%.

As to `CCN(CC(=O)NCc1ccc(F)cc1)S(=O)(=O)c1ccc(Cl)s1`, the activation was 6.54%.

In the case of `COCCNC(=O)c1snc2ccc(Cl)cc12`, the activation is -8.32%.

On to `CCC(CO)Oc1cc(NC(=O)c2cccc(F)c2)c2ncn(C(C)C)c2c1` (centres undefined), for which the activation was 7.98%.

For `COc1ccc2nc(/N=C(\N)NC(=O)Nc3ccccc3)nc(C)c2c1`, the activation is 52.1% (active).

In the case of `O=C(Nc1c[nH]c(=O)[nH]c1=O)OCc1ccccc1`, the activation was 1.77%.

With `COc1cccc(NC(=O)Cn2c3ccc(F)cc3c3nc4n(c(=O)c32)CCS4)c1`, the activation is 20.4% (active).

As for `Cn1nc(C(C)(C)C)c(NC(=O)c2sccc2Cl)c1C(C)(C)C`, the activation is -8.28%.

Consider `O=C(Nc1ccc(S(=O)(=O)N2CCOCC2)cc1)C1CCN(S(=O)(=O)c2ccc(Cl)cc2)CC1`, for which the activation is -7.05%.

Regarding `COc1ccc([N+](=O)[O-])cc1N(CC(O)Cn1nnc2ccccc21)S(=O)(=O)c1ccc(C)cc1` (centres undefined), the activation is -8.08%.

Regarding `O=c1[nH]snc1-c1c(Cl)cccc1Cl`, the activation was -3.4%.

As for `COC(=O)c1c(C(=O)OC)c(-c2cccc(C)c2)n2c1CS(=O)C2` (centres undefined), the activation was -2.6%.

Take `COc1cccc(CN(C)CC(=O)Nc2sc3c(c2C#N)CCC3)c1`: the activation was -3.77%.

With `CCCSc1nc2sc3c(c2c(=O)n1-c1ccc(OC)cc1)CCN(C)C3`, the activation was -14.7%.

As to `Cc1cc(NC(=O)Nc2c[nH]c(=O)[nH]c2=O)ccc1Br`, the activation was 27% (active).

In the case of `NC(=O)c1nnsc1-c1ccc(-c2snnc2C(N)=O)cc1`, the activation was 12.3%.

In the case of `Cc1ccc(C)c(NC(=O)C(c2ccccc2)N2CCN(CC(=O)NC3CC3)CC2)c1` (centres undefined), the activation was -10.9%.

In the case of `Cc1ccc(S(=O)(=O)N2CCN(C(=O)COC(=O)c3c(C)cc(C)cc3C)CC2)c(C)c1`, the activation is -5.88%.

For `COc1ccc(C2NC(=O)c3ccccc3N2)cc1` (centres undefined), the activation was -0.293%.

`COc1ccc(C(=O)N(C)Cc2ccc(OC)c(OC)c2OC)cc1S(=O)(=O)N1CCOCC1`: the activation was -8.82%.

`Cc1nc2cc(NC(=O)CSc3nc4c(C)cccc4cc3C#N)ccc2s1`: the activation was 61.2% (active).

Regarding `Oc1c(C(c2ccco2)N2CCC3(CC2)OCCO3)sc2ncnn12` (centres undefined), the activation was -7.56%.

Take `O=C(Cc1ccc(Cl)cc1)c1ccccc1`: the activation is -2.82%.

Turning to `N#Cc1c(/N=C/N2CCCC2)oc(-c2ccccc2)c1-c1ccccc1`, the activation is -4.67%.

Regarding `O=C(N/N=C/c1cccc(O)c1)c1cc2c(ccc3ccccc32)o1`, the activation was 36.7% (active).

Regarding `O=C(CN1C(=O)S/C(=C\c2ccccc2Cl)C1=O)NC1C=CS(=O)(=O)C1` (centres undefined), the activation was -2.97%.

Turning to `COc1ccc(Cn2c(=S)[nH]c3cc(C(=O)NCCCN4CCOCC4)ccc3c2=O)cc1`, the activation was -7.8%.

On to `C=CCn1c(Oc2ccc(C(=O)OC)cc2)nc2c1c(=O)n(C)c(=O)n2C`, for which the activation is 2.74%.

As for `CCc1ccc(CNC(=O)C2CC(=O)N(CCc3ccc(C)cc3)C2)cc1` (centres undefined), the activation is -3.6%.

Turning to `COc1cccc(/C=C2\Sc3ccc(C(=O)NCC4CCCO4)cc3N(C)C2=O)c1` (centres undefined), the activation is 0.556%.

Take `Cc1cccc([C@@H]2[C@@H]3C(=O)N(Cc4ccccc4)C(=O)[C@@H]3[C@]3(Cc4ccc(Cl)cc4)C(=O)N(c4cccc(Cl)c4)C(=O)N23)c1`: the activation was -7.94%.

In the case of `O=C(CCN1CCc2ccccc2C(O)(c2ccccc2)C1)c1ccc2c(c1)OCCO2` (centres undefined), the activation is 1.68%.

Turning to `CC(=O)Nc1ccc(NC(=O)COc2ccccc2C(=O)Nc2cccc(Cl)c2Cl)cc1`, the activation was 26% (active).

(Values after PubChem BioAssay AID493131 (Broad Institute, 2011).)
